A selection: hits, their analogues and other compounds. The true share with any hit is near 2.9%.
proKLK7 act – proKLK7 zymogen activators, primary screen, biochemical, fluorescence intensity; purified proKLK7, EDANS-DABCYL substrate fluorescence; 100% is mature enzyme control, 0% vehicle; Kallikrein-7 (Homo sapiens), P49862; AID 652039, 2013; activation, % at 7 µM; actives 0.9% (n = 370,000);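 active = activation above the mean of all tested compounds plus 3 SD, computed per campaign excluding outliers beyond control limits, cut at about 13% in these data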
Target sequence (P49862 whole entry, looked up): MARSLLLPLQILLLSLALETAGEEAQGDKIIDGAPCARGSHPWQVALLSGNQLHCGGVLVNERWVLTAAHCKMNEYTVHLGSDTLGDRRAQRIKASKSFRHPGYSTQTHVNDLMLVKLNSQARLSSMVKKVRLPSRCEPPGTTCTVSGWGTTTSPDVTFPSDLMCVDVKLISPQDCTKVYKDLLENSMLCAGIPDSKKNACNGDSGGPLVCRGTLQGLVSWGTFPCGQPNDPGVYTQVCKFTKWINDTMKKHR
ADAM17 inh – ADAM17 inhibitors, primary screen, biochemical, QFRET. AID 720648, 2013. Disintegrin and metalloproteinase domain-containing protein 17 (Homo sapiens), P78536. recombinant ADAM17, EDANS/DABCYL FRET peptide cleavage. actives 0.83% (n = 370,000). inhibition, % at 6.95 µM;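 active = inhibition above the mean of compounds lying between control limits plus 3 SD, set per campaign, cut at about 8.5% in these data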
PLC-gamma1 inh – PLC-gamma1 enzyme inhibitors, primary screen, biochemical, fluorescence, purified enzyme. fluorogenic substrate. inhibition, % at 12.2 µM. 1-phosphatidylinositol 4,5-bisphosphate phosphodiesterase gamma-1 (Homo sapiens), P19174. actives 0.84% (n = 370,000); in the data active = inhibition above about 9.5%
ADAM10 inh – human ADAM10 inhibitors, primary screen, biochemical, QFRET, HTS. Disintegrin and metalloproteinase domain-containing protein 10 (Homo sapiens), O14672. recombinant ADAM10, EDANS/DABCYL FRET peptide cleavage, 3 h. inhibition, % at 7 µM. actives 0.62% (n = 370,000). AID 720582, 2013;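 active = inhibition above a per-campaign cutoff equal to the mean of compounds falling between control-based bounds plus 3 SD, cut at about 20% in these data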
PLCb3 inh – human PLC-beta3 inhibitors, primary screen, biochemical, fluorescence; 1-phosphatidylinositol 4,5-bisphosphate phosphodiesterase beta-3 (Homo sapiens), Q01970; Purified PLC-beta3, fluorogenic substrate; inhibition, % at 12.2 µM; actives 0.18% (n = 370,000); in the data active = inhibition above about 11%
ADAM10 confirm – human ADAM10 inhibitors, confirmation, biochemical, QFRET, triplicate; inhibition, % at 6.95 µM; shares compounds with ADAM10 inh; ADAM10 QFRET peptide cleavage, EDANS fluorescence; actives 1% (n = 2,100);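 active = inhibition above about 20% chosen separately for each screening run, limit read from the data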
ADAM17 counter – ADAM17 inhibitors, counter-screen for ADAM10 exosite inhibitor project, biochemical, QFRET, high throughput; actives 0.5% (n = 2,100); shares compounds with ADAM10 inh; inhibition, % at 6.95 µM; AID 743214, 2013; ADAM17 QFRET peptide cleavage, EDANS fluorescence;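 active = mean triplicate inhibition above the solvent-only control wells' mean plus 3 SD, cut at about 12% in these data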
ADAM10 ctr – ADAM10 inhibitors, counter-screen for ADAM17 exosite inhibitor project, biochemical, FRET, human ADAM10 | actives 47% (n = 2,900) | inhibition, % at 6.95 µM | shares compounds with ADAM17 inh | recombinant ADAM10, EDANS/DABCYL FRET peptide cleavage, 3 h;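 active = mean inhibition over the triplicate runs exceeds the activity threshold set in the earlier primary screen, cut at about 20% in these data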
ADAM17 confirm – ADAM17 inhibitors, hit retest, confirmation, biochemical, QFRET peptide cleavage; shares compounds with ADAM17 inh; recombinant ADAM17, EDANS/DABCYL QFRET peptide cleavage; inhibition, % at 6.95 µM; actives 65% (n = 2,900); AID 743257, 2014;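 active = mean inhibition across replicates above the hit cutoff set in the primary screen, cut at about 8.5% in these data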
Each line names hits and unclear results; the compound was inactive in the other large screens (follow-up assays come after a bar, where shown).

C(=C\c1ccccc1)/CN1CCN(C(c2ccccc2)c2nnnn2-c2ccc3c(c2)OCCO3)CC1 (stereo not given)	ADAM17 inh 13.6, ADAM10 inh 29.4 | ADAM10 confirm inactive | ADAM17 counter inactive | ADAM10 ctr 19.8 | ADAM17 confirm 9.9
COc1cc(O)c(C(CCN2CCN(c3ccccc3)CC2)c2ccc3c(c2)OCO3)c(OC)c1 (stereo not given)	ADAM17 inh 12, ADAM10 inh 24 | ADAM10 confirm inactive | ADAM17 counter inactive | ADAM10 ctr inactive | ADAM17 confirm inactive
CC1C(=O)C(C)(C)C(=O)OC1c1ccc([N+](=O)[O-])cc1 (stereo not given)	none
Cc1cc(NC(=O)c2c(F)cccc2Cl)n(-c2nc3ccccc3[nH]2)n1	ADAM17 inh 10.3, ADAM10 inh 29.7 | ADAM10 confirm inactive | ADAM17 counter inactive | ADAM10 ctr 39.7 | ADAM17 confirm 16.7
COC(=O)[C@]12C[C@H](CC(=O)N3CCC(c4ccccc4)CC3)C(=O)N(Cc3cccc4ccccc34)C1=C[C@H](COCc1ccccc1)O[C@@H]2C	none
O=[N+]([O-])c1ccc(-c2nc(Nc3cccc(O)c3)c3ccccc3n2)cc1	ADAM17 inh 13, ADAM10 inh 31 | ADAM10 confirm inactive | ADAM17 counter inactive | ADAM10 ctr 34 | ADAM17 confirm 17
Cc1ccc(NC(=O)c2cc(S(=O)(=O)Nc3ccc(C)cc3)cs2)cc1	ADAM17 inh 10.1, ADAM10 inh 26.7 | ADAM10 confirm inactive | ADAM17 counter inactive | ADAM10 ctr 45.3 | ADAM17 confirm 18.8
CCOC(=O)c1c(CSc2ccccc2)oc2ccc(O)cc12	ADAM17 inh 11.3, ADAM10 inh 28.9 | ADAM10 confirm inactive | ADAM17 counter inactive | ADAM10 ctr 42.3 | ADAM17 confirm 15.9
Nc1nc(Nc2ccccc2)nc(NCc2ccco2)c1[N+](=O)[O-]	ADAM17 inh 9.7, ADAM10 inh 22 | ADAM10 confirm inactive | ADAM17 counter inactive | ADAM10 ctr 36 | ADAM17 confirm 19
CC1(c2ccc3c(c2)OCO3)NC(=O)N(CC(=O)Nc2ccccc2)C1=O (stereo not given)	none
O=C(OCC(=O)c1c[nH]c2ccccc12)c1ccc(F)c(S(=O)(=O)N2CCOCC2)c1	none
O=[N+]([O-])c1ccc(S(=O)(=O)Nc2ccc(-c3csc(-c4ccccc4)n3)cc2)cc1	ADAM17 inh 17.3, ADAM10 inh 34.4 | ADAM10 confirm inactive | ADAM17 counter inactive | ADAM10 ctr 33.6 | ADAM17 confirm 16.8
O=S(=O)(c1ccc2nc(Cc3cccc(C(F)(F)F)c3)[nH]c2c1)N1CCOCC1	none
Cc1ccc(NC(=O)NNC(=O)Cn2nc(-c3ccccc3)c(-c3ccccc3)c(C#N)c2=O)cc1	ADAM17 inh 20, ADAM10 inh 20 | ADAM10 confirm inactive | ADAM17 counter inactive | ADAM10 ctr inactive | ADAM17 confirm 15
O=C(NO)c1ccc(OC(F)F)cc1	ADAM17 inh 15, ADAM10 inh 25 | ADAM10 confirm inactive | ADAM17 counter inactive | ADAM10 ctr inactive | ADAM17 confirm 19
COC(=O)c1ccc(CSc2nc3ccccc3c(=O)n2-c2ccc(OC)c(OC)c2)o1	none
CCCn1nc(C(=O)NNC(=O)C2CSC3(C)CCC(=O)N23)c2ccccc2c1=O (stereo not given)	none

Screening data from PubChem BioAssay.
